Experimental data as given in PubChem BioAssay (NCATS).
Inconclusive results are not listed. Activity calls are given as the source filed them. Calls come from the whole dose curve; as a rule, active = well fitted curve in the direction sought with a large enough effect; inconclusive = small, poorly fitted or top-dose-only effect, or another doubt; inactive = no such curve, though single readings can be large; an effect the other way counts as inactive or inconclusive.

What was measured:
[1] = qHTS of pediatric cancer cell lines to identify multiple opportunities for drug repurposing: Primary screen for TC32 cells (AID 1347089); note: nearly all actives have a fitted effect of over 60% in size
In short: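 TC32 cells, 500-1,000/well in growth medium, compound-treated 48 h at 37 °C; viability from CellTiter-Glo luminescence. Primary screen: MIPE 11-point (0.78 nM–46 µM final), NPC 8-point (0.59 nM–46 µM final); confirmatory at 11-point dilutions.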

[2] = qHTS of pediatric cancer cell lines to identify multiple opportunities for drug repurposing: Primary screen for DAOY cells (AID 1347090); note: nearly all actives have a fitted effect of over 55% in size
In short: (§1)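 Eight- or eleven-point concentration series, 48 h treatment at 37 degrees C in growth media; readout CellTiter-Glo luminescence. Potency and efficacy were taken from the concentration-response curves.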

[3] = qHTS of pediatric cancer cell lines to identify multiple opportunities for drug repurposing: Primary screen for A673 cells (AID 1347092); note: nearly all actives have a fitted effect of over 45% in size
In short: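 A673 cells (500-1,000 cells/well) were treated 48 hours at 37 degrees C with compounds at 11-point (0.78 nM to 46 µM) or 8-point (0.59 nM to 46 µM) dilutions. Viability read by CellTiter-Glo luminescence; concentration-response curves fitted.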

[4] = qHTS of pediatric cancer cell lines to identify multiple opportunities for drug repurposing: Primary screen for BT-37 cells (AID 1347094)
In short: (§2)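 Luminescence from CellTiter-Glo served as readout of metabolically active cells after 48 h compound exposure. Titrations: MIPE 11-point, from 0.78 nM; NPC 8-point, from 0.59 nM (final). Concentration-response curves came straight from the primary screen.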

[5] = qHTS of pediatric cancer cell lines to identify multiple opportunities for drug repurposing: Primary screen for NB-EBc1 cells (AID 1347095)
In short: as §2

[6] = qHTS of pediatric cancer cell lines to identify multiple opportunities for drug repurposing: Primary screen for U-2 OS cells (AID 1347096); note: nearly all actives have a fitted effect of over 50% in size
In short: (§3)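 Cells (500-1,000/well) in growth media were settled 5 h at 37 degrees C, then given compounds for 48 h. Viability was read as CellTiter-Glo luminescence. Primary runs used MIPE at 11 points (0.78 nM-46 µM) and NPC at 8 points (0.59 nM-46 µM); follow-ups used 11 points.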

[7] = qHTS of pediatric cancer cell lines to identify multiple opportunities for drug repurposing: Primary screen for Saos-2 cells (AID 1347097); note: nearly all actives have a fitted effect of over 40% in size
In short: as §2

[8] = qHTS of pediatric cancer cell lines to identify multiple opportunities for drug repurposing: Primary screen for SK-N-SH cells (AID 1347098); note: nearly all actives have a fitted effect of over 65% in size
In short: (§4)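 Cells (500-1,000/well) rested 5 h, then received compounds for 48 h; metabolically active cells were measured by CellTiter-Glo luminescence. Final concentrations spanned up to 46 µM (MIPE, 11-point) or 0.59 nM-46 µM (NPC, 8-point) in primary screens, 11-point in follow-ups.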

[9] = qHTS of pediatric cancer cell lines to identify multiple opportunities for drug repurposing: Primary screen for NB1643 cells (AID 1347099); note: nearly all actives have a fitted effect of over 50% in size
In short: as §2

[10] = qHTS of pediatric cancer cell lines to identify multiple opportunities for drug repurposing: Primary screen for BT-12 cells (AID 1347101); note: nearly all actives have a fitted effect of over 25% in size
In short: as §4

[11] = qHTS of pediatric cancer cell lines to identify multiple opportunities for drug repurposing: Primary screen for Rh18 cells (AID 1347102); note: nearly all actives have a fitted effect of over 65% in size
In short: as §3

[12] = qHTS of pediatric cancer cell lines to identify multiple opportunities for drug repurposing: Primary screen for OHS-50 cells (AID 1347103); note: nearly all actives have a fitted effect of over 40% in size
In short: as §4

[13] = qHTS of pediatric cancer cell lines to identify multiple opportunities for drug repurposing: Primary screen for MG 63 (6-TG R) cells (AID 1347105); note: nearly all actives have a fitted effect of over 50% in size
In short: as §2

[14] = qHTS of pediatric cancer cell lines to identify multiple opportunities for drug repurposing: Primary screen for control Hh wild type fibroblast cells (AID 1347106); note: nearly all actives have a fitted effect of over 55% in size
In short: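 Viability after 48 h compound treatment at 37C, 500-1,000 cells/well, read as ATP luminescence with CellTiter-Glo. Primary screens used 11-point (MIPE, 0.78 nM-46 µM) or 8-point (NPC, 0.59 nM-46 µM) final concentrations; follow-up screens used 11-point dilutions.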

[15] = qHTS of pediatric cancer cell lines to identify multiple opportunities for drug repurposing: Primary screen for SK-N-MC cells (AID 1347093)
In short: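 Metabolically active cells were quantified by ATP-dependent luminescence (CellTiter-Glo, 15 min at room temperature) following 48 h treatment. Cells had been plated at 500-1,000 per well and settled for 5 h beforehand.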

[16] = qHTS of pediatric cancer cell lines to identify multiple opportunities for drug repurposing: Primary screen for LAN-5 cells (AID 1347100)
In short: as §3

[17] = qHTS of pediatric cancer cell lines to identify multiple opportunities for drug repurposing: Primary screen for RD cells (AID 1347104); note: nearly all actives have a fitted effect of over 55% in size
In short: as §2

[18] = qHTS of pediatric cancer cell lines to identify multiple opportunities for drug repurposing: Primary screen for SJ-GBM2 cells (AID 1347091)
In short: as §1
Potency is the fitted concentration of half-maximal effect.

SMILES	Potency [1]	Potency [2]	Potency [3]	Potency [4]	Potency [5]	Potency [6]	Potency [7]	Potency [8]	Potency [9]	Potency [10]	Potency [11]	Potency [12]	Potency [13]	Potency [14]	Potency [15]	Potency [16]	Potency [17]	Potency [18]
CN1c2cc(O)c(N=NC(N)=O)cc2CC1S(=O)(=O)O (configuration not stated)	inactive	inactive	inactive	inactive	inactive	inactive	inactive	inactive	inactive	inactive	inactive	inactive	inactive	inactive	–	–	–	–
CNC(=O)c1nn(C)c2c1C(C)(C)Cc1cnc(Nc3ccc(N4CCN(C)CC4)cc3)nc1-2	2.62 µM (active)	11.8 µM (active)	–	1.72 µM (active)	2.35 µM (active)	5.9 µM (active)	2.35 µM (active)	1.71 µM (active)	0.743 µM (active)	6.85 µM (active)	3.32 µM (active)	1.53 µM (active)	–	inactive	0.59 µM (active)	0.662 µM (active)	3.72 µM (active)	–
COC(=O)C[C@](O)(CCCC(C)(C)O)C(=O)O[C@@H]1C(OC)=C[C@]23CCCN2CCc2cc4c(cc2[C@H]13)OCO4	inactive	–	inactive	inactive	inactive	inactive	18.7 µM (active)	inactive	–	inactive	inactive	inactive	inactive	inactive	–	inactive	–	inactive
CCCCN1CCC(CNC(=O)c2c3n(c4ccccc24)CCCO3)CC1	inactive	1.87 µM (active)	1.48 µM (active)	–	13.2 µM (active)	inactive	–	15.2 µM (active)	–	–	–	–	0.935 µM (active)	1.18 µM (active)	4.69 µM (active)	–	4.69 µM (active)	–
CN1CCN(c2cc(C(=O)Nc3ccc4c(c3)-c3c(c(C(N)=O)nn3-c3ccc(F)cc3)CC4)c(Cl)cn2)CC1	inactive	11.8 µM (active)	2.35 µM (active)	24.3 µM (active)	–	23.5 µM (active)	16.6 µM (active)	7.64 µM (active)	1.18 µM (active)	30.6 µM (active)	20.9 µM (active)	24.3 µM (active)	23.5 µM (active)	20.9 µM (active)	–	16.6 µM (active)	16.6 µM (active)	–
OCc1ccc(-c2ccc(-c3ccc(CO)s3)o2)s1	inactive	9.35 µM (active)	–	inactive	14.8 µM (active)	inactive	–	21.5 µM (active)	26.4 µM (active)	30.6 µM (active)	inactive	–	11.8 µM (active)	inactive	–	–	–	–
Cc1cc(Nc2cc(N3CCN(C)CC3)nc(C=Cc3ccccc3)n2)n[nH]1	6.02 µM (active)	42.9 µM (active)	–	44.4 µM (active)	4.29 µM (active)	34 µM (active)	3.03 µM (active)	3.5 µM (active)	34 µM (active)	7.89 µM (active)	3.82 µM (active)	2.22 µM (active)	21.5 µM (active)	38.2 µM (active)	1.52 µM (active)	0.679 µM (active)	21.5 µM (active)	–
CC[C@@H]1C(=O)N(C)c2cnc(Nc3ccc(C(=O)NC4CCN(C)CC4)cc3OC)nc2N1C1CCCC1	0.234 µM (active)	–	0.0372 µM (active)	0.172 µM (active)	0.148 µM (active)	14.8 µM (active)	0.0469 µM (active)	2.41 µM (active)	1.32 µM (active)	0.172 µM (active)	5.9 µM (active)	–	–	23.5 µM (active)	0.059 µM (active)	0.0332 µM (active)	0.059 µM (active)	0.0372 µM (active)
C[C@@H](Oc1cc(-n2cnc3ccc(CN4CCN(C)CC4)cc32)sc1C(N)=O)c1ccccc1C(F)(F)F	0.294 µM (active)	–	0.0743 µM (active)	0.153 µM (active)	0.0469 µM (active)	29.6 µM (active)	–	0.108 µM (active)	0.0235 µM (active)	24.3 µM (active)	20.9 µM (active)	0.0968 µM (active)	inactive	–	0.105 µM (active)	0.0332 µM (active)	–	0.0296 µM (active)
Cc1cn2cc(C(=O)N(C)CCO)cc(N[C@@H]3CCOc4cccc(C)c43)c2n1	inactive	inactive	inactive	inactive	inactive	inactive	inactive	–	inactive	inactive	inactive	inactive	inactive	inactive	–	inactive	inactive	–
O=C(C=Cc1c(C(=O)O)[nH]c2cc(Cl)cc(Cl)c12)Nc1ccccc1	inactive	inactive	inactive	inactive	inactive	inactive	inactive	inactive	inactive	inactive	inactive	–	inactive	inactive	–	inactive	inactive	–
Clc1ccc2ncc(-c3cccc(NC4CNC4)n3)n2c1	inactive	–	4.69 µM (active)	17.2 µM (active)	1.48 µM (active)	inactive	inactive	3.41 µM (active)	–	8.63 µM (active)	inactive	–	inactive	inactive	–	–	–	11.8 µM (active)
C[C@@H]1CN(CC(=O)Nc2ccc3c(c2)Cc2cccc(-c4cc(=O)cc(N5CCOCC5)o4)c2S3)C[C@H](C)O1	inactive	–	14.8 µM (active)	–	18.7 µM (active)	–	–	–	–	–	18.7 µM (active)	21.7 µM (active)	–	inactive	4.18 µM (active)	18.7 µM (active)	–	14.8 µM (active)
C=CC(=O)N1CCC[C@@H](n2nc(-c3ccc(Oc4ccccc4)cc3)c3c(N)ncnc32)C1	inactive	23.5 µM (active)	9.35 µM (active)	–	10.5 µM (active)	inactive	11.8 µM (active)	12.1 µM (active)	2.35 µM (active)	–	18.7 µM (active)	–	23.5 µM (active)	inactive	0.372 µM (active)	16.6 µM (active)	33.2 µM (active)	–
c1ccc2c(CCNc3ccc(Nc4ccncc4)cc3)c[nH]c2c1	20.8 µM (active)	–	18.7 µM (active)	4.32 µM (active)	2.35 µM (active)	inactive	14.8 µM (active)	19.2 µM (active)	5.26 µM (active)	21.7 µM (active)	18.7 µM (active)	6.85 µM (active)	–	inactive	1.87 µM (active)	4.18 µM (active)	26.4 µM (active)	5.9 µM (active)
O=C(O)Cn1nnc(-c2cc(N3CCC(Oc4cc(F)ccc4Br)CC3)no2)n1	inactive	inactive	0.372 µM (active)	–	inactive	inactive	–	–	inactive	inactive	inactive	–	inactive	inactive	–	inactive	–	–
CC1(C)CC(=O)c2c(C(F)(F)F)nn(-c3ccc(C(N)=O)c(NC4CCC(OC(=O)CN)CC4)c3)c2C1 (configuration not stated)	0.739 µM (active)	–	0.235 µM (active)	–	0.296 µM (active)	–	–	0.482 µM (active)	0.235 µM (active)	–	0.418 µM (active)	–	–	–	0.166 µM (active)	–	–	0.332 µM (active)
Cc1c(NC(=O)OC[C@@H]2COCCN2)cn2ncnc(Nc3ccc4c(cnn4Cc4cccc(F)c4)c3)c12	inactive	0.0743 µM (active)	0.0469 µM (active)	–	–	–	–	–	–	24.3 µM (active)	–	–	0.187 µM (active)	–	0.0935 µM (active)	20.9 µM (active)	–	–
NC(=O)c1cccc2cn(-c3ccc([C@@H]4CCCNC4)cc3)nc12	20.8 µM (active)	inactive	1.87 µM (active)	–	6.62 µM (active)	inactive	–	inactive	20.9 µM (active)	inactive	inactive	–	inactive	–	–	11.8 µM (active)	–	–
C1Cc2[nH]nc(-c3nn[nH]n3)c2C1	inactive	inactive	inactive	inactive	inactive	inactive	inactive	inactive	–	inactive	inactive	inactive	inactive	inactive	–	inactive	inactive	–
CN(C)CC(C)(C)CNc1nn2c(-c3ccccc3)nnc2cc1C1CCC1	18.6 µM (active)	–	–	0.863 µM (active)	0.264 µM (active)	inactive	5.9 µM (active)	1.21 µM (active)	0.935 µM (active)	–	–	1.37 µM (active)	2.96 µM (active)	inactive	0.469 µM (active)	–	–	1.18 µM (active)
C[C@]12CC[C@H](O)CC1=CCC1C2CC[C@]2(C)C(n3cnc4ccccc43)=CCC12 (some centres not stated)	inactive	–	14.8 µM (active)	–	–	inactive	–	–	–	inactive	inactive	–	inactive	inactive	–	–	inactive	23.5 µM (active)
CN(C)c1nc(Cc2ccc(NC(=O)c3ccc4ccccc4c3)cc2)nc(Cl)c1CC(=O)O	inactive	–	–	inactive	inactive	inactive	inactive	inactive	inactive	inactive	inactive	inactive	inactive	inactive	inactive	inactive	inactive	inactive
CC(C)(C)NC(=O)[C@H]1CN(Cc2cccnc2)CCN1C[C@@H](O)C[C@@H](Cc1ccccc1)C(=O)N[C@H]1c2ccccc2C[C@H]1O	inactive	–	0.743 µM (active)	–	–	inactive	–	15.2 µM (active)	1.05 µM (active)	–	–	19.3 µM (active)	–	inactive	0.118 µM (active)	–	–	–
